# Legend:
# Test in all cases: yeast three-hybrid, YBZ-1, SC-Leu-His + 0.5 mM 3-AT, 4 days
# Conditions in all cases: tags: N-Gal4 AD-HA kept; label: inside an RPR1-promoter hybrid RNA with tandem MS2 sites; ssRNA
# [1] = target: PUM1 PUF domain R3-EYS (Homo sapiens, UniProt Q14671 828-1176, C935E;R936Y;Q939S)
# Method in brief: (§1)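 Pumilio-1 PUF domain libraries, randomized at the three base-contacting residues of each repeat, were co-expressed with matching RNA elements from a centromeric plasmid in strain YBZ-1, which carries a LexA–MS2 coat fusion and a HIS3 reporter. Transformants grew for four days on SC-Leu (input) or on SC-Leu-His + 0.5 mM 3-AT (selection), and the repeat regions were PCR-amplified and Illumina-sequenced. The interaction score is the log change in variant frequency from input to selection. That logarithm is base 2, with a pseudocount of 1 where a variant was absent.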
# [2] = target: PUM1 PUF domain R3-IFS (Homo sapiens, UniProt Q14671 828-1176, C935I;R936F;Q939S)
# Method in brief: as §1
# [3] = target: PUM1 PUF domain R4-SRE (Homo sapiens, UniProt Q14671 828-1176, N971S;H972R;Q975E)
# Method in brief: as §1
# [4] = target: T1, PUM1 PUF domain R6-NFT (Homo sapiens, UniProt Q14671 828-1176, Y1044F;Q1047T)
# T1 sequence: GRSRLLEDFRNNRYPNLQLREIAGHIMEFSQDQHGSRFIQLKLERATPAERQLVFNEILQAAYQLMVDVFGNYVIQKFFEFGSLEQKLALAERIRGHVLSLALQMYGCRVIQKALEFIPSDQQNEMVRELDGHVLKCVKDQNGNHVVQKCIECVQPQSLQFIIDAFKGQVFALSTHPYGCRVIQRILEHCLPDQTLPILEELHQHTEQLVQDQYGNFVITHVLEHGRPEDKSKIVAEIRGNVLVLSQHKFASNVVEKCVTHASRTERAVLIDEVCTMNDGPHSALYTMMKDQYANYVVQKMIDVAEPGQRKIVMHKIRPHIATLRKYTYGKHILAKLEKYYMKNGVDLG
# Method in brief: as §1
# [5] = target: PUM1 PUF domain R3-ESL (Homo sapiens, UniProt Q14671 828-1176, C935E;R936S;Q939L)
# Method in brief: as §1
# [6] = target: PUM1 PUF domain R8-VYF (Homo sapiens, UniProt Q14671 828-1176, N1122V;Q1126F)
# Method in brief: as §1
# [7] = target: PUM1 PUF domain R8-RWP (Homo sapiens, UniProt Q14671 828-1176, N1122R;Y1123W;Q1126P)
# Method in brief: as §1
# [8] = target: PUM1 PUF domain R3-ART (Homo sapiens, UniProt Q14671 828-1176, C935A;Q939T)
# Method in brief: as §1
# [9] = target: PUM1 PUF domain R5-EFW (Homo sapiens, UniProt Q14671 828-1176, C1007E;R1008F;Q1011W)
# Method in brief: as §1
# [10] = target: PUM1 PUF domain R8-PYL (Homo sapiens, UniProt Q14671 828-1176, N1122P;Q1126L)
# Method in brief: as §1
# [11] = target: PUM1 PUF domain R8-RYN (Homo sapiens, UniProt Q14671 828-1176, N1122R;Q1126N)
# Method in brief: as §1
# [12] = target: PUM1 PUF domain R4-RMR (Homo sapiens, UniProt Q14671 828-1176, N971R;H972M;Q975R)
# Method in brief: as §1
# [13] = target: PUM1 PUF domain R4-GSQ (Homo sapiens, UniProt Q14671 828-1176, N971G;H972S)
# Method in brief: as §1
# [14] = target: PUM1 PUF domain R7-KFY (Homo sapiens, UniProt Q14671 828-1176, S1079K;N1080F;E1083Y)
# Method in brief: as §1
# [15] = target: PUM1 PUF domain R7-EPW (Homo sapiens, UniProt Q14671 828-1176, S1079E;N1080P;E1083W)
# Method in brief: as §1
# [16] = target: PUM1 PUF domain R7-RGW (Homo sapiens, UniProt Q14671 828-1176, S1079R;N1080G;E1083W)
# Method in brief: as §1
# [17] = target: PUM1 PUF domain R5-RAV (Homo sapiens, UniProt Q14671 828-1176, C1007R;R1008A;Q1011V)
# Method in brief: as §1
# [18] = target: PUM1 PUF domain R5-NIL (Homo sapiens, UniProt Q14671 828-1176, C1007N;R1008I;Q1011L)
# Method in brief: as §1
sequence,measurement,setting,value
GGCUAGAACUAGUGGAUCCCCCGGCGCCCGGCGGCUCGAGCCCGGGUAAGUGUAAGUAGUCUGCAUGCCGCCGGGCGCCAUGCCUGCAGGUCGACUCUAGAAAACAUG,binding signal,[1],4.44 log2 enrichment (interaction score)
same,binding signal,[2],5.56 log2 enrichment (interaction score)
GGCUAGAACUAGUGGAUCCCCCGGCGCCCGGCGGCUCGAGCCCGGGUAAGUGUAAAUAGUCUGCAUGCCGCCGGGCGCCAUGCCUGCAGGUCGACUCUAGAAAACAUG,binding signal,[3],3.49 log2 enrichment (interaction score)
same,binding signal,[4],4.45 log2 enrichment (interaction score)
same,binding signal,[5],2.59 log2 enrichment (interaction score)
same,binding signal,[6],2.23 log2 enrichment (interaction score)
same,binding signal,[7],3.02 log2 enrichment (interaction score)
same,binding signal,[8],3.43 log2 enrichment (interaction score)
same,binding signal,[9],4.47 log2 enrichment (interaction score)
same,binding signal,[10],2.9 log2 enrichment (interaction score)
same,binding signal,[11],5.13 log2 enrichment (interaction score)
GGCUAGAACUAGUGGAUCCCCCGGCGCCCGGCGGCUCGAGCCCGGGUAAGUGUACAUAGUCUGCAUGCCGCCGGGCGCCAUGCCUGCAGGUCGACUCUAGAAAACAUG,binding signal,[12],2.94 log2 enrichment (interaction score)
same,binding signal,[13],3.24 log2 enrichment (interaction score)
GGCUAGAACUAGUGGAUCCCCCGGCGCCCGGCGGCUCGAGCCCGGGUAAGUAUAAAUAGUCUGCAUGCCGCCGGGCGCCAUGCCUGCAGGUCGACUCUAGAAAACAUG,binding signal,[14],2.56 log2 enrichment (interaction score)
GGCUAGAACUAGUGGAUCCCCCGGCGCCCGGCGGCUCGAGCCCGGGUAAGUCUAAAUAGUCUGCAUGCCGCCGGGCGCCAUGCCUGCAGGUCGACUCUAGAAAACAUG,binding signal,[14],3.1 log2 enrichment (interaction score)
GGCUAGAACUAGUGGAUCCCCCGGCGCCCGGCGGCUCGAGCCCGGGUAAGUUUAAAUAGUCUGCAUGCCGCCGGGCGCCAUGCCUGCAGGUCGACUCUAGAAAACAUG,binding signal,[15],2.81 log2 enrichment (interaction score)
same,binding signal,[16],3.68 log2 enrichment (interaction score)
GGCUAGAACUAGUGGAUCCCCCGGCGCCCGGCGGCUCGAGCCCGGGUAAGCGUAAAUAGUCUGCAUGCCGCCGGGCGCCAUGCCUGCAGGUCGACUCUAGAAAACAUG,binding signal,[6],2.73 log2 enrichment (interaction score)
same,binding signal,[7],5 log2 enrichment (interaction score)
same,binding signal,[10],3.48 log2 enrichment (interaction score)
same,binding signal,[11],6.46 log2 enrichment (interaction score)
GGCUAGAACUAGUGGAUCCCCCGGCGCCCGGCGGCUCGAGCCCGGGUAAGUGUAAUUAGUCUGCAUGCCGCCGGGCGCCAUGCCUGCAGGUCGACUCUAGAAAACAUG,binding signal,[8],0.34 log2 enrichment (interaction score)
GGCUAGAACUAGUGGAUCCCCCGGCGCCCGGCGGCUCGAGCCCGGGUAAGUGUAUAUAGUCUGCAUGCCGCCGGGCGCCAUGCCUGCAGGUCGACUCUAGAAAACAUG,binding signal,[13],0.64 log2 enrichment (interaction score)
GGCUAGAACUAGUGGAUCCCCCGGCGCCCGGCGGCUCGAGCCCGGGUAAGUGUGAAUAGUCUGCAUGCCGCCGGGCGCCAUGCCUGCAGGUCGACUCUAGAAAACAUG,binding signal,[9],4.12 log2 enrichment (interaction score)
GGCUAGAACUAGUGGAUCCCCCGGCGCCCGGCGGCUCGAGCCCGGGUAAGUGUCAAUAGUCUGCAUGCCGCCGGGCGCCAUGCCUGCAGGUCGACUCUAGAAAACAUG,binding signal,[17],2.94 log2 enrichment (interaction score)
GGCUAGAACUAGUGGAUCCCCCGGCGCCCGGCGGCUCGAGCCCGGGUAAGUGUUAAUAGUCUGCAUGCCGCCGGGCGCCAUGCCUGCAGGUCGACUCUAGAAAACAUG,binding signal,[18],3.18 log2 enrichment (interaction score)

# From paper PMC8384837, “Expanding the binding specificity for RNA recognition by a PUF domain”
